Results from PubChem BioAssay (NCI).
Compounds without any hit were thinned out: in the full panel of roughly 83,000, 20% have a hit.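 96-well plates, one dose, 48 hours. Percent growth reported; active if below 10.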 The source made the active and inactive calls.

System: COLO 205 colon
Experiment: NCI-60 one-dose screen, 48 h (100 = growth as untreated, 0 = no growth, -100 = all killed)
Settings: 10 µM unless noted

| SMILES | growth |
| --- | --- |
| O=C1Nc2cc(-c3cccc(O)c3)ccc2/C1=C/c1ccc[nH]1 | 83.7% (inactive) |
| COc1ccc(/C=C/c2nc(Nc3ccc(S(=O)(=O)NC(C)=O)cc3)c3ccccc3n2)cc1 | 49.7% (inactive) |
| CCNC(=O)Oc1ccc(/C(=C(\C)c2ccccc2)c2ccc(OCCN3CCCCC3)cc2)cc1 | 6.41% (active) |

System: DU-145 prostate
Experiment: as above
Settings: 10 µM unless noted

| SMILES | growth |
| --- | --- |
| Cc1nn(-c2ccccc2)c(Cl)c1/C=C/C(=O)c1ccc(F)cc1 | 104% (inactive) |
| COc1cc2oc(-c3cccc(C(=O)Nc4ccc(Br)cc4)c3)cc(=O)c2c(OC)c1OC | 57.6% (inactive) |
| CC1=C(C(=O)/C=C/c2c[nH]c3ccccc23)C(c2ccccc2)NC(=S)N1 (stereo unspecified) | 113% (inactive) |
| CCCCCN1C=C/C(=C\C(=O)N(C)c2ccc(Oc3ccccc3)cc2)c2ccccc21 | 103% (inactive) |
| Cn1cc(-c2nc(-c3c[nH]c4c(Cl)nccc34)cs2)c2cc(Br)ccc21 | 80.3% (inactive) |
| COc1ccc(/C=C2\Oc3cc(OCCCN4CCCCC4)ccc3C2=O)cc1OC | 95.9% (inactive) |
| Cc1cc2nc3c4cc(C=O)ccc4n(CCN(C)C)c3nc2cc1C | 0.0752% (active) |
| S=c1cc(S)c2cc(Br)ccc2[nH]1 | 105% (inactive) |
| O=C(/C(=C\c1ccc([N+](=O)[O-])cc1)S(=O)Cc1ccc(Cl)cc1)c1ccc(Cl)cc1 (stereo unspecified) | 77.7% (inactive) |
| COc1cc(CC(=O)c2ccc(O)c(OC)c2)ccc1O | 108% (inactive) |
| O=C(NCCc1ccccc1)Nc1ccc2cc3ccc(NC(=O)NCCc4ccccc4)cc3nc2c1 | 29.2% (inactive) |
| C=C(C)[C@@H]1CC[C@]2(C(=O)N3CCN(C)CC3)CC[C@]3(C)[C@H](CC[C@@H]4[C@@]5(C)C/C(=C/c6cccnc6)C(=O)C(C)(C)[C@@H]5CC[C@]43C)[C@@H]12 | 74% (inactive) |
| COc1cc2nc(-c3ccc(Cl)cc3)cc(OCCCN3CCC(O)CC3)c2cc1OC | 38.5% (inactive) |
| O=S(=O)(NCCNc1nccc(-c2c(-c3cccc(O)c3)nc3occn23)n1)c1ccccc1 | 97.7% (inactive) |
| NC(=NCCCOc1ccc(F)cc1)Nc1ccc(Cl)cc1 | 25% (inactive) |
| C#Cc1cccc(NC(=O)c2cccc(NC(=O)CCl)c2)c1 | 4.82% [8.25 µM] (active) |
| CCN1Cc2nc3sc(C)c(C)c3c(=O)n2C=C1C | 61.8% (inactive) |
| O=C1Nc2cc(-c3cccc([N+](=O)[O-])c3)ccc2/C1=C/c1ccc[nH]1 | 111% (inactive) |
| C[C@H]1[C@H](C)CC[C@]2(C(=O)NCC#CCN3CCN(C)CC3)CC[C@]3(C)C(=CC[C@@H]4[C@@]5(C)Cc6c([nH]c7ccccc67)C(C)(C)[C@@H]5CC[C@]43C)[C@H]12 | 73.1% (inactive) |

| SMILES | growth |
| --- | --- |
| COc1cc(/C=C/c2cc(O)c(C(C)=O)c(O)c2)cc2c1O[C@]1(C)CC[C@@H](O)C(C)(C)[C@H]1C2 | 74.5% (inactive) |
| N#CC1=C(N)Oc2c(cnn2-c2ccc([N+](=O)[O-])cc2[N+](=O)[O-])C1c1ccccc1 (stereo unspecified) | 114% (inactive) |
| COc1ccc(C(=O)c2cc(C)c(OC)c(C)c2)c(OC)c1N(C(=O)CCl)C(=O)CCl | 0.0631% (active) |
| CCC(=O)Oc1ccc(/C(=C(\C)c2ccccc2)c2ccc(OCCN3CCCCC3)cc2)cc1 | 91.5% (inactive) |
| Cc1ccc(NC(=O)c2cc(-c3nc4ccccc4s3)c(=O)n(NS(=O)(=O)c3ccc(Cl)cc3)c2N)cc1 | 107% (inactive) |
| O=C1Nc2ccc(F)cc2/C1=C\c1c(-c2ccccc2)nc2ccccn12 | 86.5% (inactive) |
| O=C(NO)c1ccc(-n2nc(-c3ccccc3)c3ccccc32)cc1 | 38.4% (inactive) |
| O=C1Nc2ccccc2/C1=C\c1c(-c2ccc(F)cc2)nc2ccccn12 | 94.5% (inactive) |
| Oc1cccc(CCc2ccc(Oc3cc(CCc4cccc(O)c4)cc(O)c3O)cc2)c1 | 88.8% (inactive) |
| CCCCCCCC(=O)OCC/C=C/C1OC1C1OC(=O)/C=C\C=C\C(=O)N(C(C)=O)C(=O)/C=C(/C)CCC2OC2C1OC(=O)NC(C)=O (stereo unspecified) | 84.3% (inactive) |
| Cc1ccc(NS(=O)(=O)c2ccc(-c3cnc(C4CC4)o3)cc2)cc1C(F)(F)F | 87.1% (inactive) |
| CNC(=O)c1cncc(Cn2nc(C)c(NC(=O)c3ccc(COc4ccc(C(F)(F)F)cc4C)cc3)c2C)c1 | 67% (inactive) |
| Cc1cc(C)c(S(=O)(=O)Oc2ccccc2[N+](=O)[O-])c(C)c1 | 15.7% (inactive) |
| C=C1C(=O)O[C@H]2[C@H]1CC/C(CNC(=O)C(C)c1ccc(CC(C)C)cc1)=C\CC[C@@]1(C)O[C@@H]21 (stereo partly specified) | 16.4% (inactive) |
| NC(=S)N1N=C(c2ccccc2)CC1c1cn(-c2ccccc2)nc1-c1ccc(OCc2ccccc2)cc1 (stereo unspecified) | 104% (inactive) |
| CN1CCN(C(=O)[C@]23CCC(C)(C)C[C@H]2C2=CC[C@@H]4[C@@]5(C)C/C(=C/c6cccnc6)C(=O)C(C)(C)[C@@H]5CC[C@@]4(C)[C@]2(C)CC3)CC1 | 71.6% (inactive) |
| O=C1Nc2cc(-c3cccc(O)c3)ccc2/C1=C/c1ccc[nH]1 | 33.8% (inactive) |
| COc1ccc(/C=C/c2nc(Nc3ccc(S(=O)(=O)NC(C)=O)cc3)c3ccccc3n2)cc1 | 69.5% (inactive) |
| CCNC(=O)Oc1ccc(/C(=C(\C)c2ccccc2)c2ccc(OCCN3CCCCC3)cc2)cc1 | 84.1% (inactive) |
